Results reported in PubChem BioAssay (NCI).
Compounds without any hit were thinned out: in the full panel of roughly 83,000, 20% have a hit.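 Results are percent growth after 48 hours of single-concentration exposure. 100 means growth as in untreated cells, lower positive values show inhibition; negative values down to -100 show cell death.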 Activity calls are given as the source filed them. The calls were made as follows: active = growth percent below 10; inactive = the rest.

Key:
Experiment in all cases: NCI-60 one-dose screen, 48 h (100 = growth as untreated, 0 = no growth, -100 = all killed)
Details in all cases: 10 µM unless noted
[1] = system: NCI-H23 lung
[2] = system: NCI-H226 lung
[3] = system: NCI-H322M lung
[4] = system: HOP-62 NSCLC
[5] = system: NCI-H460 lung
[6] = system: HOP-92 NSCLC
[7] = system: NCI-H522 lung
[8] = system: A549/ATCC NSCLC
[9] = system: 786-0 renal
[10] = system: COLO 205 colon
[11] = system: DU-145 prostate
[12] = system: K-562 leukemia
[13] = system: MALME-3M melanoma
[14] = system: MDA-MB-231 breast
[15] = system: RXF 393 renal
[16] = system: SF-268 CNS
[17] = system: SF-295 CNS
[18] = system: SF-539 CNS
[19] = system: UACC-257 melanoma
[20] = system: M14 melanoma

Measured: growth

Cc1csc(-c2ccc3c(c2)COC3(CCCN(C)C)c2ccc(F)cc2)c1 (stereo not given)
active: [4] -64.4% | [5] -45.7% | [7] -38.8% | [10] -69.1% | [12] -19.9% | [13] -71.9% | [19] -57.7% | [20] -70.3%
inactive: [1] 88.9% | [2] 95.8% | [3] 77% | [6] 34.3% | [8] 31.3% | [9] 61.8% | [11] 42.8% | [14] 44.3% | [15] 43.5% | [16] 57.2% | [17] 73.7% | [18] 73.9%

CC1(C)NC2=C(C(Nc3cccnc3)N1)C(c1ccc([N+](=O)[O-])cc1)C(C(=O)c1ccc(N=[N+]=[N-])cc1)O2 (stereo not given)
inactive: [1] 103% | [2] 105% | [3] 100% | [4] 103% | [5] 95.4% | [6] 94% | [7] 96.7% | [8] 104% | [9] 100% | [10] 109% | [11] 106% | [12] 101% | [13] 99.2% | [14] 102% | [15] 112% | [16] 101% | [17] 104% | [18] 102% | [19] 104% | [20] 104%

COc1cc2nc(Cl)nc(Nc3cccc(C(=O)/C=C/c4ccc(F)cc4)c3)c2cc1OC
inactive: [1] 76% | [2] 73.2% | [3] 86.5% | [4] 85.9% | [5] 95.4% | [6] 75.3% | [7] 73.4% | [8] 70.2% | [9] 57.7% | [10] 89.5% | [11] 85.7% | [13] 81.2% | [14] 62.4% | [15] 69.4% | [16] 89.6% | [17] 74.1% | [18] 25.8% | [19] 102% | [20] 62%
active: [12] 7.78%

N#C/C(=C\c1ccc(-c2ccccc2)o1)c1nc(-c2ccco2)cs1
inactive: [1] 82.7% | [2] 81.3% | [3] 84.6% | [4] 98.6% | [5] 85% | [6] 87.4% | [7] 93.8% | [8] 101% | [9] 106% | [10] 104% | [11] 107% | [12] 93.2% | [13] 94.8% | [14] 86.3% | [15] 105% | [16] 101% | [17] 97.6% | [18] 94.9% | [19] 103% | [20] 93.8%

Cc1cc(N(CCCNc2ccnc3cc(Cl)ccc23)Cc2ccco2)nc(Cl)n1
active: [12] 9.75%
inactive: [1] 31.5% | [2] 68.1% | [3] 76.6% | [4] 41.6% | [5] 57.1% | [6] 27.1% | [7] 59.9% | [8] 67% | [9] 55.6% | [10] 24.5% | [11] 71.6% | [13] 74% | [14] 61.7% | [15] 71.1% | [16] 72.7% | [17] 42.3% | [18] 54.3% | [19] 59.9% | [20] 46.4%

C=C1CC[C@@H](C(=O)OC)Cc2nc(C)ccc21
inactive: [1] 97% | [2] 103% | [3] 109% | [4] 106% | [5] 106% | [6] 106% | [7] 86.4% | [8] 98.5% | [9] 101% | [10] 117% | [11] 119% | [12] 101% | [13] 105% | [14] 108% | [15] 118% | [16] 109% | [17] 98.4% | [18] 99.3% | [19] 94.4% | [20] 105%

CC(c1ccccc1)N1C(=O)C(C2SC(=S)N(C(C)c3ccccc3)C2=O)SC1=S (stereo not given)
inactive: [1] 96.1% | [2] 99.9% | [3] 93.1% | [4] 97.5% | [5] 82.5% | [6] 83.7% | [7] 77.5% | [8] 82.3% | [9] 96.2% | [10] 85.7% | [11] 95.1% | [12] 57.9% | [13] 69.9% | [14] 73.4% | [15] 85.6% | [16] 92.2% | [17] 98.6% | [18] 50.6% | [19] 81.7% | [20] 69.8%
